The source made the active and inactive calls.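 The calls were made as follows, unless noted: active = fluorescence slope higher than the sample average by over 3 SD (cut at about -0.22 in these data, passing the limit was not always enough); inactive = the rest.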
Assays:
[1] = inhibitors of TNFa-induced NFkB p65 translocation, primary screen, imaging, HUVEC, MLSMR starter and 10KST1 sets (AID 438;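 active = inhibition above 20% together with a positive visual image hit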;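 also: compound added about 3h40 before a 20 min TNFalpha stimulation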;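 as to inhibition: signal is the nuclear over cytoplasmic p65 intensity ratio per well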); settings: HUVEC TNFa-induced p65 nuclear translocation; cell count: measured here: nuclei count (cytotoxicity indicator), at 2.08 µM; inhibition: at 2 µM, stronger effect = higher value, 0% TNFa-plus-vehicle, 100% no-TNFa wells
[2] = reduction of polyQ htt aggregates in cells – imaging, exon1htt(103Q)mCFP cells, high-content imaging, primary screen (AID 483;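 active = visual image review flags a hit and inhibition of aggregation exceeds 20%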;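 also: compound exposure lasted 3 days before fixation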;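 as to nuclei count: percent of the per-plate median nuclei count of sample wells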); settings: exon1htt(103Q)mCFP cell line, aggregate imaging, at 2 µM; inhibition of aggregation: stronger effect = higher value; nuclei count: measured here: cell count, toxicity
[3] = endothelial E-selectin expression blockers – imaging, HUVEC, immunofluorescence, MLSMR starter and 10KST1 sets, primary screen (AID 487;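 active = visually confirmed hit in the image check and inhibition above 20%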;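 as to inhibition: signal is fraction of cell area covered by stained E-selectin grains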;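 as to nuclei count: 100% = median nuclei count of all wells on the same plate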); settings: HUVEC TNFalpha-induced E-selectin immunofluorescence imaging, at 2 µM; inhibition: stronger effect = higher value; nuclei count: measured here: cell number, toxicity
[4] = target: Voltage-gated potassium channel subunit beta-2 (Rattus norvegicus) (UniProt P62483); assay: inhibitors of rat Kvbeta2 reductase activity – biochemical, NADPH fluorescence, primary screen (AID 622); settings: recombinant KvBeta, 4-cyanobenzaldehyde reduction, at 10 µM, stronger effect = higher value;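 also: slope of raw intensity against log time taken from 70 to 1610 s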
[5] = target: Voltage-gated potassium channel subunit beta-2 (Rattus norvegicus) (UniProt P62483); assay: enhancers of rat Kvbeta2 NADPH turnover – biochemical, NADPH fluorescence, primary screen (AID 623;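 active = NADPH fluorescence slope more negative than the mean of all samples by about 3 SD, 99.7% confidence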;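 also: fluorescence intensity change per second fitted from 20 to 320 s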); settings: Recombinant KvBeta, NADPH fluorescence decrease slope, 10 min; at 10 µM; stronger effect = lower value
[6] = target: Alpha-2C adrenergic receptor (Homo sapiens) (UniProt P18825); assay: compounds altering alpha2C-coupled GIRK flux – cell-based, HEK293 alpha2C/GIRK1/2, thallium flux, primary screen (AID 624;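 active = fluorescence slope after compound addition differing from the mean of all screened samples at 99.7% confidence, in either direction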;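 also: slope of fluorescence ratio to pre-addition baseline per second over 15 to 24 s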); settings: thallium flux BTC fluorescence, at 10 µM, actives lie on both sides
[7] = blockers of RIG-like receptor reporter activation – cell-based, Sendai virus stimulus, luciferase, 10K MLSCN set, TLR/RLR signaling modifier project, primary screen (AID 602276;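 active = inhibition at or above 50% at 10 µM; inactive = inhibition below 50%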;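 also: firefly luciferase from ISG56 promoter only with Renilla not read in this screen; 0% = Sendai virus plus DMSO and 100% = medium plus DMSO without virus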); settings: HEK293 RL24 IRF3 luciferase reporter, at 10 µM, stronger effect = higher value
[8] = TLR3 IRF3 reporter activation blockers – cell-based, poly I:C stimulus, luciferase, 10K MLSCN set, primary screen (AID 602277;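 active = inhibition of the reporter signal at or above 50%; inactive = inhibition below 50%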); settings: HEK293-TLR3 RL24 IRF3 luciferase reporter, at 10 µM, stronger effect = higher value

Alpha-2C adrenergic receptor (Homo sapiens), sequence (P18825 whole entry, looked up): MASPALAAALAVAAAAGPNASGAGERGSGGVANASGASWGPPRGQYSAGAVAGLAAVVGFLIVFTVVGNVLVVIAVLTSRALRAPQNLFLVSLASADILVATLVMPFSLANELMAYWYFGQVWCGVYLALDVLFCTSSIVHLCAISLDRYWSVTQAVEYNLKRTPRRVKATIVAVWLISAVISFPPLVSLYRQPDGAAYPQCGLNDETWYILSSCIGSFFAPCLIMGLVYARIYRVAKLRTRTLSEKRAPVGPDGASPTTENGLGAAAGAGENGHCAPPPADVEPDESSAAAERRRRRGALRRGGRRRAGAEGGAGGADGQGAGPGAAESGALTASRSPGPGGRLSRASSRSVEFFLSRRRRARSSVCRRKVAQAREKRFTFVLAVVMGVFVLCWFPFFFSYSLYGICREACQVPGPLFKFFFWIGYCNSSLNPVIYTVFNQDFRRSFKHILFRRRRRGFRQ
Voltage-gated potassium channel subunit beta-2 (Rattus norvegicus), sequence (P62483 whole entry, looked up): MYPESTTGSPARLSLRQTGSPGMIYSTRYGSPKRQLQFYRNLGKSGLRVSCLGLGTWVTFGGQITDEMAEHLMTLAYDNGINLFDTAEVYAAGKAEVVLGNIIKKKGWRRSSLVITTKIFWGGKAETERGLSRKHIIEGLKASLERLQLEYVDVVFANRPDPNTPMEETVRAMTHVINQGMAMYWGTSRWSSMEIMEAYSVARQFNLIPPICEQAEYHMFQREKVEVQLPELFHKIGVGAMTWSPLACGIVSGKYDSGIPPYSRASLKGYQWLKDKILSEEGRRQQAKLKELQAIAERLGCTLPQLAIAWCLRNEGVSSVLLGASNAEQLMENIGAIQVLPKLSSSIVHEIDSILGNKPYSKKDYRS

Compound | cell count [1] | inhibition [1] | inhibition of aggregation [2] | nuclei count [2] [%] | inhibition [3] | nuclei count [3] [%] | fluorescence slope [4] | NADPH fluorescence slope [5] | slope [6] | inhibition [7] | inhibition [8]
COc1ccc(S(=O)(=O)Cc2ccc(C(=O)N3CCN(c4ccccc4)CC3)o2)cc1 | 524 | -8.3% (inactive) | 5.7% (inactive) | 70.9 | -89.5% (inactive) | 133 | -0.44 (inactive) | -4.3e-05 (inactive) | 0.00594 (inactive) | -7.36% (inactive) | 26.1% (inactive)
COc1ccc2c(=O)c3c(=O)n(Cc4ccco4)c(-c4cc(OC)c(OC)c(OC)c4)nc3oc2c1 | 483 | -9.2% (inactive) | -28.3% (inactive) | 96.6 | -11.9% (inactive) | 121 | -0.525 (inactive) | 5.6e-06 (inactive) | 0.00457 (inactive) | 3.4% (inactive) | -1.04% (inactive)
CCN1CCN(C(=O)c2cc3c(=O)n(C)c4ccccc4c3n2C)CC1 | 601 | 20.7% (inactive) | -10.2% (inactive) | 102 | -89.4% (inactive) | 126 | -0.583 (inactive) | -1.9e-05 (inactive) | 0.00682 (inactive) | 2.73% (inactive) | 32.2% (inactive)
CCCS(=O)(=O)C(=C1Nc2ccccc2N1)S(=O)(=O)CCC | 543 | -7% (inactive) | -18.7% (inactive) | 119 | 0.5% (inactive) | 75.9 | -0.63 (inactive) | -4.3e-05 (inactive) | 0.00495 (inactive) | 12.1% (inactive) | 15.8% (inactive)
O=C(O)c1cccc(NC(=O)C2C3C=CC(C3)C2C(=O)OCC(F)(F)C(F)F)c1 (centres undefined) | 683 | 8.3% (inactive) | 28.9% (inactive) | 47.7 | -33.6% (inactive) | 98.7 | -0.38 (inactive) | -3.4e-05 (inactive) | 0.00482 (inactive) | 10.2% (inactive) | 26% (inactive)
Cc1cc(C)c(OCC(=O)Nc2cccc(O)c2)cc1C | 252 | -14.9% (inactive) | 46.4% (active) | 40.4 | -20.3% (inactive) | 102 | -0.44 (inactive) | -8.2e-06 (inactive) | 0.0065 (inactive) | 16.6% (inactive) | 11.6% (inactive)
COC(=O)C1=CN(C)C=C(C(=O)OC)C1c1ccc(O)c(OC)c1 | 281 | 18.4% (inactive) | -27.8% (inactive) | 23.5 | 7.6% (inactive) | 103 | -0.39 (inactive) | -4.6e-05 (inactive) | 0.00249 (inactive) | 11.2% (inactive) | 23.8% (inactive)
CCOC(=O)c1cccc(NC(=O)CSc2nc3cccnc3n2C)c1 | 782 | -8.4% (inactive) | 0.7% (inactive) | 111 | -14.2% (inactive) | 105 | -0.526 (inactive) | 4.1e-06 (inactive) | 0.00563 (inactive) | -4.22% (inactive) | -23.7% (inactive)
CN1CCc2c(sc3c2C(=O)NC(c2cccc(OC(=O)c4cccs4)c2)N3)C1 (centres undefined) | 497 | -2.5% (inactive) | -4.1% (inactive) | 101 | -21.9% (inactive) | 108 | -0.422 (inactive) | -4.2e-05 (inactive) | 0.00392 (inactive) | -5.69% (inactive) | 10.3% (inactive)
COc1ccccc1CCNC(=O)C1CCCO1 (centres undefined) | 665 | -8.8% (inactive) | -27.9% (inactive) | 118 | -45.2% (inactive) | 98.9 | -0.401 (inactive) | -1.9e-05 (inactive) | 0.00423 (inactive) | 0.904% (inactive) | -9.53% (inactive)
CCN1CCN(CCCNC(=O)c2cc3sccc3n2CC)CC1 | 605 | 11% (inactive) | -0.9% (inactive) | 105 | 37.9% (inactive) | 108 | -0.586 (inactive) | -3.5e-05 (inactive) | 0.00699 (inactive) | -14.9% (inactive) | 15.5% (inactive)
Cc1ccc(S(=O)(=O)N2CCC(C(=O)N3CCN(Cc4ccccc4)CC3)CC2)cc1 | 659 | -14% (inactive) | 19% (inactive) | 110 | -40.7% (inactive) | 106 | -0.518 (inactive) | -1.5e-05 (inactive) | 0.0064 (inactive) | 8.56% (inactive) | 16.4% (inactive)
COc1ccc(C)cc1S(=O)(=O)N(C)CC(=O)Nc1ccc2c(c1)OCCO2 | 489 | -8.1% (inactive) | 7.6% (inactive) | 92.1 | 22.5% (inactive) | 110 | -0.427 (inactive) | 3.4e-05 (inactive) | 0.00534 (inactive) | -4.31% (inactive) | -10.2% (inactive)
CCOc1ccc(NC(=O)CN2CCN(CC(=O)c3ccc(OCC)cc3)CC2)cc1 | 418 | 2.1% (inactive) | -16% (inactive) | 110 | -73% (inactive) | 112 | -0.397 (inactive) | -5.5e-05 (inactive) | 0.00276 (inactive) | 10.7% (inactive) | 24.5% (inactive)

Reference: PubChem BioAssay
